# Inconclusive results are not listed. A number with no mark means an inactive call. Activity calls are given as the source filed them. Calls come from the whole dose curve; as a rule, active = well fitted cell-killing curve with a large enough effect; inconclusive = small, poorly fitted or top-dose-only effect; inactive = flat fitted curve, though single readings scatter.
# What was measured:
# [1] = Cellular viability qHTS for adrenocortical cancer (ACC) cell line SW-13 (AID 1963989); conditions: SW-13 ACC cells viability, CellTiter-Glo, 48 h; activity (max response): stronger effect = lower value; note: nearly all actives have a fitted effect of over 65% in size;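 for activity (max response): cells grown in serum-free medium with ITS supplement; % is set by controls: 0 for no effect and ±100 for the full control effect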
# Procedure, shortened: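 Viability was read as CellTiter-Glo luminescence after 48 h compound treatment (up to 46 uM final) of SW-13 cells grown serum-free; titration curves were fit with a four-parameter logistic model to give IC50 and efficacy.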
# [2] = Cellular viability qHTS for adrenocortical cancer (ACC) cell line NCI-H295R (AID 1963990); note: nearly all actives have a fitted effect of over 60% in size
# Procedure, shortened: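 CellTiter-Glo ATP luminescence, read 48 h after compound addition, measured viability of NCI-H295R adrenocortical cells grown serum-free with ITS. Final concentrations spanned up to 46 uM. Data normalized to DMSO and doxorubicin, fitted for IC50 and maximal response.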
# Potency is the fitted concentration of half-maximal effect.
SMILES,activity (max response) [1],Potency [2],Potency [1]
C[C@@H]1CCN(C(=O)CC#N)C[C@@H]1N(C)c1ncnc2[nH]ccc12,-8.3%,inactive,–
CC(=O)[C@@]1(O)CC[C@H]2[C@@H]3C[C@H](C)C4=CC(=O)CC[C@]4(C)[C@H]3CC[C@@]21C,-1.82%,inactive,–
COc1cc(-c2cn(C)c(=O)c3cnccc23)c(OC)cc1CN(C)C,19.4%,inactive,–
COCCNCc1ccc(-c2cc3nccc(Oc4ccc(NC(=O)C5(C(=O)Nc6ccc(F)cc6)CC5)cc4F)c3s2)nc1,–,3.16 µM (active),3.55 µM (active)
CC[N+](CC)(CCNC(=O)C(=O)NCC[N+](CC)(CC)Cc1ccccc1Cl)Cc1ccccc1Cl,-1.37%,inactive,–
C[C@]12CC[C@H](O)CC1=CC[C@@H]1[C@@H]2CC[C@]2(C)C(c3cccnc3)=CC[C@@H]12,2.71%,inactive,–
OC[C@H]1O[C@@H](Oc2cc(O)cc(/C=C/c3ccc(O)cc3)c2)[C@H](O)[C@@H](O)[C@@H]1O,7.59%,inactive,–
O=C(c1cc(O)c(O)c(O)c1)c1ccc(O)c(O)c1O,4.03%,inactive,–
O=C1Cc2cc(C(=O)NC3C[C@H]4CC[C@@H](C3)N4S(=O)(=O)CC3CCN(CCCC(F)(F)F)CC3)c(Cl)cc2N1 (stereo partly drawn),-5.12%,inactive,–
COC(=O)C1=C(C)NC(C)=C(C(=O)OCC(C)=O)C1c1ccccc1[N+](=O)[O-] (stereo not drawn),–,6.51 µM (active),16.4 µM (active)
COc1ccc(-n2cnc3cc(C(=O)N4CCCCC4)ccc32)cc1,-10.1%,inactive,–
COc1ncc(Nc2ncc(C(C)N3CCN(S(C)(=O)=O)CC3)cc2-c2nc(C)nc(N)n2)cc1F (stereo not drawn),-11.9%,inactive,–
Nc1ccc(O)c(C(=O)O)c1,6.74%,inactive,–
CS(=O)(=O)c1ccc(-c2cnc(NCc3ccco3)n3cnnc23)cc1,-12%,inactive,–
CC(C)(c1ccc(OCC(O)CO)cc1)c1ccc(OCC(O)CCl)cc1 (stereo not drawn),-21.2%,inactive,–
CC(C)(Cc1c[nH]c2ccccc12)NCC(O)COc1ccccc1C#N (stereo not drawn),-3.72%,inactive,–
CCc1ccc(/C=C2/SC(=S)NC2=O)cc1,–,17.8 µM (active),25.1 µM (active)

SMILES,activity (max response) [1],Potency [2],Potency [1]
CCCCC(=O)OCC(=O)[C@H]1[C@H](C)C[C@H]2[C@@H]3C[C@H](F)C4=CC(=O)C=C[C@]4(C)[C@@]3(F)[C@@H](O)C[C@@]21C,5.4%,inactive,–
COC(=O)C1=C(C)NC(C)=C(C(=O)OCCc2ccc(N3CCN(C(c4ccccc4)c4ccccc4)CC3)cc2)C1c1cccc([N+](=O)[O-])c1 (stereo not drawn),7.28%,inactive,–
CC(C)C(N)C(=O)OCC(CO)OCn1cnc2c(=O)[nH]c(N)nc21 (stereo not drawn),-23%,inactive,–
COc1c(C)cc(NC(=O)c2nn(Cc3ccc(F)cc3)c3c2CN(C(=O)c2ccc[nH]2)C[C@]3(C)C(N)=O)cc1C,-5.75%,inactive,–
O=C(CCCCC(=O)Nc1c(I)cc(I)c(C(=O)O)c1I)Nc1c(I)cc(I)c(C(=O)O)c1I,10.3%,inactive,–
Cc1c(Cn2ccnc2)c2ccccc2n1CCC(=O)O,15.3%,inactive,–
C#CCN(C)CCCOc1ccc(Cl)cc1Cl,-17.3%,18.4 µM (active),–
COc1ccc(Cl)cc1-c1cc(=O)[nH]c(=S)n1CC(N)=O,-3.52%,inactive,–
Nc1ccc2cc3ccc(N)cc3nc2c1,–,2.59 µM (active),6.51 µM (active)
Fc1ccc(-c2nc(-c3ccccc3F)[nH]c2-c2ccncc2)cc1,-20.2%,inactive,–
CCCCC1C(=O)N(c2ccccc2)N(c2ccc(O)cc2)C1=O (stereo not drawn),–,5.17 µM (active),16.4 µM (active)
O=C(O)CCNc1cc(N2CCc3ccccc3CC2)nc(-c2cccnc2)n1,-9.23%,inactive,–
CC(=O)Oc1ccc(C(=C2CCCCC2)c2ccc(OC(C)=O)cc2)cc1,-5.44%,inactive,–
OC(C#CCN1CCCC1)(c1ccccc1)c1ccccc1,-0.545%,inactive,–
C=CC[N+]1([C@H]2C[C@H]3[C@@H]4CC[C@H]5C[C@H](OC(C)=O)[C@@H](N6CCCCC6)C[C@]5(C)[C@H]4CC[C@]3(C)[C@H]2OC(=O)CC)CCCCC1,-4.47%,inactive,–
N[C@@H](CCC(=O)O)C(=O)N[C@@H](Cc1c[nH]c2ccccc12)C(=O)O,9.67%,inactive,–
Nc1nc(N)c2nc(-c3cccc(Cl)c3)c(N)nc2n1,–,1.12 µM (active),1.26 µM (active)

# Reference: PubChem BioAssay (NCATS)
